Experimental data as given in the OligoGym collection.
Further: reference of the scale not given here.

The sequences below were run against MTX3 (assay: pooled miR-30 sensor sort-seq; sequence = guide strand). Settings: shRNA.
Work on TAAAGTAATTGTCACTCTCAAC yielded a sensor-assay potency score (higher = more potent) of -1.48. For TTGCTGAGAGTTCATAATCAGC, the sensor-assay potency score (higher = more potent) was -1.72. For TTTGCCTTCACACACTTGGTGT, the sensor-assay potency score (higher = more potent) was -0.519. TAGAAGATTTAGGCACTCCTTG gave a sensor-assay potency score (higher = more potent) of -0.542. TAATTGTCACTCTCAACCCAGA was tested, and the sensor-assay potency score (higher = more potent) was -0.703. For TTAATATTTATCTATGTGCTAC, the sensor-assay potency score (higher = more potent) was -0.31. Sequence TTTTGGTTTAGAGTCTTCCTTA has a sensor-assay potency score (higher = more potent) of 0.00174. Sequence TATCACATTGACTTTCAAGGGT has a sensor-assay potency score (higher = more potent) of 0.582. Sequence TTGGCGAAGATTGTCATCCATC has a sensor-assay potency score (higher = more potent) of -1.1. Work on TTATCTATCACATTGACTTTCA yielded a sensor-assay potency score (higher = more potent) of -0.0166. Sequence TTTAGGAAACCGTACTTTGTAA has a sensor-assay potency score (higher = more potent) of -0.773.

The sequences below were run against MUC16 in the same assay as above. Settings: shRNA.
For TTGGACTTTCTGAACTAGCGTG, the sensor-assay potency score (higher = more potent) was -0.377. Work on TTGACATAGAGACTGTCCCTGT yielded a sensor-assay potency score (higher = more potent) of -0.193. TTGACATAGAGACTGTGCCTGT was tested, and the sensor-assay potency score (higher = more potent) was -0.153. TTGACATAGAAACTATTGCTTG showed a sensor-assay potency score (higher = more potent) of -0.839. Sequence TTGACATAGAGACTGTTCCGGT has a sensor-assay potency score (higher = more potent) of -0.323. TTGTCTTTGAAACCAGTTCTGG was tested, and the sensor-assay potency score (higher = more potent) was -0.722. With TAGTTGTCGTTGAAACAGCTGA the sensor-assay potency score (higher = more potent) was -0.38. TTTGTCTCTGTTGTTGAGCTGG showed a sensor-assay potency score (higher = more potent) of 0.192. For TTCAGTAGTAGCACTAGTGGGC, the sensor-assay potency score (higher = more potent) was 0.151. Work on TTGTCTGTGATGTTGAACTTGA yielded a sensor-assay potency score (higher = more potent) of -0.129. With TTGACATAGAGACTGTTCCTGT the sensor-assay potency score (higher = more potent) was -0.0675.

What follows are sequences tested against MUC20 in the same assay as above. Settings: shRNA.
In the case of TCTGTGGTCGGCCTCGTCCGGG, the sensor-assay potency score (higher = more potent) is reported as -1.58. TTAATAACCTCGATGTTTGTGA was tested, and the sensor-assay potency score (higher = more potent) was -0.0395. Work on TTCATCGTGGTCTTCGCTGAGG yielded a sensor-assay potency score (higher = more potent) of -0.448. For TGAAACACAGAACATGTGCCAA, the sensor-assay potency score (higher = more potent) was -0.681. For TTTACTGAAACACAGAACATGT, the sensor-assay potency score (higher = more potent) was -0.607. TTGGTGTCTCAACAGAGAGGGC gave a sensor-assay potency score (higher = more potent) of -0.842. TTCACCTGCACTCACGTCTGTG showed a sensor-assay potency score (higher = more potent) of -1. TACTGAAACACAGAACATGTGC showed a sensor-assay potency score (higher = more potent) of 0.46. TTGTGAGTGTCTTTGCCTCTTC was tested, and the sensor-assay potency score (higher = more potent) was -0.403. TTCGCTGAGGTTGTGATCTTGG showed a sensor-assay potency score (higher = more potent) of 0.418. For TAACTTGGTGTCTCAACAGAGA, the sensor-assay potency score (higher = more potent) was -0.859.

Each sequence was assayed against MUC4 in the same assay as above. Settings: shRNA.
TTTTTACTGACTTCCCTCGTGT gave a sensor-assay potency score (higher = more potent) of 0.677. With TTCAGGAAATAGGAGAACCTGG the sensor-assay potency score (higher = more potent) was -1.36. With TTCACCATAGAACGTCTCGTAT the sensor-assay potency score (higher = more potent) was -0.617. With TAGATGGAGAAGGACACACAGC the sensor-assay potency score (higher = more potent) was -1.17. With TTGTGAGTAGAAAACAGGGGTG the sensor-assay potency score (higher = more potent) was -0.53. Sequence TTTGTCATCTTTCTAATCCAAG has a sensor-assay potency score (higher = more potent) of -1.23. TAGTCTTGTCTTGATTCCCAGT was tested, and the sensor-assay potency score (higher = more potent) was -0.823.
